Several values for one entry are separate records, joined by “and”; a condition that tells them apart may be missing. Equal entries are not always repeated. About 83,000 compounds went through this panel and 20% of them were active in at least one assay; those are over-represented in the sample as a whole.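 Single-concentration screen, 48 h exposure, 96-well plates. Endpoint: percent growth. Below 10 = active.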 Activity calls are given as the source filed them.
Legend:
Test in all cases: NCI-60 one-dose screen, 48 h (100 = growth as untreated, 0 = no growth, -100 = all killed)
HCT-15 colon = tested on: HCT-15 colon
HT29 colon = tested on: HT29 colon
SNB-75 CNS = tested on: SNB-75 CNS
SNB-19 CNS = tested on: SNB-19 CNS
U251 CNS = tested on: U251 CNS
PC-3 prostate = tested on: PC-3 prostate
SK-MEL-5 melanoma = tested on: SK-MEL-5 melanoma
UACC-62 melanoma = tested on: UACC-62 melanoma
LOX IMVI melanoma = tested on: LOX IMVI melanoma
SK-MEL-28 melanoma = tested on: SK-MEL-28 melanoma

Measured: growth

C=CC1CN2CCC1CC2C(O)c1ccnc2ccccc12 (stereo not given)
inactive: HCT-15 colon; 10 µM unless noted 116% | HT29 colon; 10 µM unless noted 115% | SNB-75 CNS; 10 µM unless noted 124% | SNB-19 CNS; 10 µM unless noted 124% | U251 CNS; 10 µM unless noted 115% | PC-3 prostate; 10 µM unless noted 55.8% | SK-MEL-5 melanoma; 10 µM unless noted 104% | UACC-62 melanoma; 10 µM unless noted 113% | LOX IMVI melanoma; 10 µM unless noted 117% | SK-MEL-28 melanoma; 10 µM unless noted 133%

CC(C)c1cccc(C(C)C)c1O
inactive: HCT-15 colon; 10 µM unless noted 99.1% and 107% | HT29 colon; 10 µM unless noted 99.4% and 102% | SNB-75 CNS; 10 µM unless noted 109% and 81.4% | SNB-19 CNS; 10 µM unless noted 123% and 94% | U251 CNS; 10 µM unless noted 97.2% and 99.7% | PC-3 prostate; 10 µM unless noted 99.7% and 93.8% | SK-MEL-5 melanoma; 10 µM unless noted 110% | UACC-62 melanoma; 10 µM unless noted 118% and 92.1% | LOX IMVI melanoma; 10 µM unless noted 96.9% and 105% | SK-MEL-28 melanoma; 10 µM unless noted 115% and 104%

CCCCCCCCCCCCCCCC[N+](C)(C)Cc1ccccc1
active: HT29 colon; 10 µM unless noted -43.6% and -81% | SNB-75 CNS; 10 µM unless noted -21.6% and -70.3% | SNB-19 CNS; 10 µM unless noted -40.3% | U251 CNS; 10 µM unless noted -16% and -94.9% | PC-3 prostate; 10 µM unless noted -34.9% and -44.1% | SK-MEL-5 melanoma; 10 µM unless noted -86.5% and -100% | UACC-62 melanoma; 10 µM unless noted -26% and -74.5% | LOX IMVI melanoma; 10 µM unless noted -79% and -97.1% | SK-MEL-28 melanoma; 10 µM unless noted -27.7% and -58.1%
inactive: HCT-15 colon; 10 µM unless noted 64% and 42%

Cc1c(C)c(N)c(C)c(C)c1N
inactive: HCT-15 colon; 10 µM unless noted 34.8% | HT29 colon; 10 µM unless noted 25.7% | SNB-75 CNS; 10 µM unless noted 110% | SNB-19 CNS; 10 µM unless noted 82.1% | U251 CNS; 10 µM unless noted 78.1% | PC-3 prostate; 10 µM unless noted 73.6% | SK-MEL-5 melanoma; 10 µM unless noted 93% | UACC-62 melanoma; 10 µM unless noted 66.3% | LOX IMVI melanoma; 10 µM unless noted 51.9% | SK-MEL-28 melanoma; 10 µM unless noted 106%

COc1ccc(O)c2c(=O)c3c(OC)cc4c(c3oc12)[C@@H]1C=CO[C@@H]1O4
active: UACC-62 melanoma; 10 µM unless noted 7.2%
inactive: HCT-15 colon; 10 µM unless noted 53.3% | HT29 colon; 10 µM unless noted 54.3% | SNB-75 CNS; 10 µM unless noted 38.5% | SNB-19 CNS; 10 µM unless noted 81% | U251 CNS; 10 µM unless noted 73.4% | PC-3 prostate; 10 µM unless noted 76.7% | SK-MEL-5 melanoma; 10 µM unless noted 25.9% | LOX IMVI melanoma; 10 µM unless noted 72.6% | SK-MEL-28 melanoma; 10 µM unless noted 98.2%

CC(=O)OCC1OC([S-])C(OC(C)=O)C(OC(C)=O)C1OC(C)=O.[Au+].c1ccc(CN2[CH-]N(Cc3ccccc3)C(c3ccccc3)=C2c2ccccc2)cc1
inactive: HT29 colon; 10 µM 16.4% | SNB-75 CNS; 4.75 µM 26.1% | SK-MEL-5 melanoma; 10 µM 16.8% | SK-MEL-28 melanoma; 4.75 µM 10% | SK-MEL-28 melanoma; 10 µM 20.2%
active: HCT-15 colon; 4.75 µM -57.5% | HCT-15 colon; 10 µM -79.8% | HT29 colon; 4.75 µM 0.406% | SNB-75 CNS; 10 µM 3.87% | SNB-19 CNS; 4.75 µM -49.9% | SNB-19 CNS; 10 µM -80.3% | U251 CNS; 4.75 µM -72.4% | U251 CNS; 10 µM -84% | PC-3 prostate; 4.75 µM 4.86% | PC-3 prostate; 10 µM 9.73% | SK-MEL-5 melanoma; 4.75 µM -50.5% | UACC-62 melanoma; 4.75 µM -18.6% | UACC-62 melanoma; 10 µM 3.54% | LOX IMVI melanoma; 4.75 µM -82.1% | LOX IMVI melanoma; 10 µM -86.2%

C[C@]12CCc3nc(-c4ccc(O)c(O)c4)sc3C1=CC[C@@H]1[C@@H]2CC[C@]2(C)C(=O)CC[C@@H]12
inactive: HCT-15 colon; 10 µM unless noted 26% | HT29 colon; 10 µM unless noted 77.7% | SNB-75 CNS; 10 µM unless noted 92.3% | SNB-19 CNS; 10 µM unless noted 75% | U251 CNS; 10 µM unless noted 40.5% | PC-3 prostate; 10 µM unless noted 34.3% | SK-MEL-5 melanoma; 10 µM unless noted 78.5% | UACC-62 melanoma; 10 µM unless noted 91.5% | LOX IMVI melanoma; 10 µM unless noted 89.1% | SK-MEL-28 melanoma; 10 µM unless noted 84.6%

c1ccc(CCN2CCCCC2)nc1
inactive: HCT-15 colon; 10 µM unless noted 74.1% | HT29 colon; 10 µM unless noted 95.8% | SNB-75 CNS; 10 µM unless noted 78.8% | SNB-19 CNS; 10 µM unless noted 109% | U251 CNS; 10 µM unless noted 107% | PC-3 prostate; 10 µM unless noted 84.8% | SK-MEL-5 melanoma; 10 µM unless noted 115% | UACC-62 melanoma; 10 µM unless noted 97.9% | LOX IMVI melanoma; 10 µM unless noted 107% | SK-MEL-28 melanoma; 10 µM unless noted 104%

CC[C@H](C)[C@H](NC(=O)[C@H]1CCCCN1C)C(=O)N(C)[C@H](C[C@@H](OC(C)=O)c1cccc(C(=O)N[C@@H](Cc2ccccc2)C[C@H](C)C(=O)OC)n1)C(C)C
active: HCT-15 colon; 10 µM unless noted 8.45% | HT29 colon; 10 µM unless noted -5.46% | SK-MEL-5 melanoma; 10 µM unless noted -14.5%
inactive: SNB-75 CNS; 10 µM unless noted 23.5% | SNB-19 CNS; 10 µM unless noted 33.1% | U251 CNS; 10 µM unless noted 14.3% | PC-3 prostate; 10 µM unless noted 18.9% | UACC-62 melanoma; 10 µM unless noted 38.6% | LOX IMVI melanoma; 10 µM unless noted 14.6% | SK-MEL-28 melanoma; 10 µM unless noted 62.8%

C[C@]12CC[C@H]3[C@@H](C[C@@H]4SC(Nc5cccc(F)c5)=N[C@@]45CC(=O)CC[C@]35C)[C@@H]1CCC2=O
inactive: SNB-75 CNS; 10 µM unless noted 18.7% | SNB-19 CNS; 10 µM unless noted 62.8% | U251 CNS; 10 µM unless noted 15.7% | PC-3 prostate; 10 µM unless noted 19.1% | SK-MEL-5 melanoma; 10 µM unless noted 32.1% | UACC-62 melanoma; 10 µM unless noted 37.5% | SK-MEL-28 melanoma; 10 µM unless noted 39.4%
active: HCT-15 colon; 10 µM unless noted 6.88% | HT29 colon; 10 µM unless noted -3.32% | LOX IMVI melanoma; 10 µM unless noted 6.22%

CC[PH+](CC)CC.O=COC1OC([S-])C(OC=O)C(OC=O)C1OC=O.[Au+] (stereo not given)
active: HCT-15 colon; 10 µM unless noted -74.9% | HT29 colon; 10 µM unless noted -54% | SNB-75 CNS; 10 µM unless noted -24.2% | SNB-19 CNS; 10 µM unless noted -99.1% | U251 CNS; 10 µM unless noted -99.5% | PC-3 prostate; 10 µM unless noted -7.17% | SK-MEL-5 melanoma; 10 µM unless noted -96.7% | UACC-62 melanoma; 10 µM unless noted -99% | LOX IMVI melanoma; 10 µM unless noted -89.4% | SK-MEL-28 melanoma; 10 µM unless noted -92.1%

Source: PubChem BioAssay (NCI)
